{"source": "PubChem BioAssay AID1347076", "about": "(National Center for Advancing Translational Sciences (NCATS), 2019)", "note": "Screen size: about 400,000 compounds; about 13,000 (3.2%) were called active. Another 18% or so got no clear call; they are omitted. This is one part of a sample in which actives are shown more often than they occur. Calls follow the shape of the dose curve; as a rule, active = well fitted cell-killing curve with a large enough effect; inconclusive = small, poorly fitted or top-dose-only effect, or effect the other way; inactive = flat fitted curve, though single readings scatter. % is scaled to controls: 0 for no effect and ±100 for the full control effect; potency is read from the fitted curve at half-maximal effect.", "data": [{"experiment": "qHTS assay for MDR1-selective chemotherapeutics: Primary screen using the drug-selected MDR subline cells KB-V1; also: nearly all actives have a fitted effect of over 60% in size", "settings": "KB-V1 MDR cells viability, CellTiter-Glo, 72 h; series mostly up to 46.1 µM; activity change, negative = cytotoxicity: at the top concentration", "method_in_brief": "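In this primary screen, KB-V1 cells overexpressing P-gp are incubated with library compounds (lowest to highest concentration) for 72 h at 37 degrees C before a luminescent ATP viability read.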", "values": [{"smiles": "COC(=O)CCCCC1=CCC2C(=O)C=C(O)C2C1", "note": "(stereo not given)", "activity change, negative = cytotoxicity": "3.11% (inactive)"}, {"smiles": "CCC(C)CN1C(=O)CN(S(C)(=O)=O)CC1(C)C(=O)Nc1ccc2c(c1)OCCO2", "note": "(stereo not given)", "activity change, negative = cytotoxicity": "-11.8% (inactive)"}, {"smiles": "COc1ccc(C(=O)NCC(c2ccc(N(C)C)cc2)N2CCc3ccccc32)c(OC)c1", "note": "(stereo not given)", "activity change, negative = cytotoxicity": "14.2% (inactive)"}, {"smiles": "CCOC(=O)N1CCN(C(=O)C[C@@H]2C[C@@]3(C(=O)OC)CCCCC=C3N(CCC3=CCCCC3)C2=O)CC1", "activity change, negative = cytotoxicity": "0% (inactive)"}, {"smiles": "Cc1cc2nc(-c3ccco3)c(Cc3cccc(F)c3)n2c(C)c1Br", "activity change, negative = cytotoxicity": "11.8% (inactive)"}, {"smiles": "COc1ccccc1NC(=O)CSc1nnc(CNC(=O)c2ccccc2F)o1", "activity change, negative = cytotoxicity": "0% (inactive)"}, {"smiles": "CCc1ccccc1N1CN(Cc2ccco2)CNC1=S", "activity change, negative = cytotoxicity": "-5.41% (inactive)"}, {"smiles": "CC1(C)SC2c3ccccc3C(=O)N2[C@@H]1C(=O)NCc1ccco1", "note": "(stereo not given in full)", "activity change, negative = cytotoxicity": "3.48% (inactive)"}, {"smiles": "C[C@@H]1CN([C@@H](C)CO)C(=O)CCCn2nncc2CO[C@H]1CN(C)C(=O)Nc1ccc(C(F)(F)F)cc1", "activity change, negative = cytotoxicity": "-3.62% (inactive)"}, {"smiles": "CCCNC(=O)C1(C)CCN1C(=O)C1(c2ccccc2)CC1", "note": "(stereo not given)", "activity change, negative = cytotoxicity": "-1.84% (inactive)"}, {"smiles": "O=C(Nc1ccc(Br)cc1)c1ccc(Br)c(S(=O)(=O)NCc2ccccc2)c1", "Potency": "13 µM (active)"}, {"smiles": "CCCn1nc(NS(=O)(=O)c2ccc(F)cc2)c2cc3ccccc3nc21", "activity change, negative = cytotoxicity": "14.6% (inactive)"}, {"smiles": "O=C(NCc1ccco1)c1ccc(Cn2c(=O)c3sccc3n(Cc3ccc(F)cc3)c2=O)cc1", "activity change, negative = cytotoxicity": "-10.9% (inactive)"}, {"smiles": "Cc1sc2nc(-c3ccccc3F)oc(=O)c2c1C", "activity change, negative = cytotoxicity": "23.8% (inactive)"}, {"smiles": "Cc1cc(Nc2ccc(Br)cc2)nc2ccccc12", "activity change, negative = cytotoxicity": "0% (inactive)"}, {"smiles": "Cc1ccc(S(=O)(=O)/N=C2\\C=C(NS(=O)(=O)c3ccc(C)cc3)C(=O)c3ccccc32)cc1", "activity change, negative = cytotoxicity": "-17% (inactive)"}, {"smiles": "CN1CCN(CCCCOc2cccc3ccccc23)CC1", "activity change, negative = cytotoxicity": "-7.19% (inactive)"}, {"smiles": "COc1cccc(-c2cnc3c(NC(C)=O)cc(-c4cc(F)ccc4OC)cn23)c1", "Potency": "7.31 µM (active)"}, {"smiles": "CCc1nc(N2CCN(C(C)=O)CC2)c2c3c(sc2n1)CCCC3", "activity change, negative = cytotoxicity": "0.835% (inactive)"}, {"smiles": "O=C(NCc1nnnn1-c1ccc(Cl)cc1)c1ccc([N+](=O)[O-])o1", "activity change, negative = cytotoxicity": "-15.6% (inactive)"}, {"smiles": "CCOC(=O)c1cc(-c2ccccc2)n(-c2cccc(C(=O)Nc3cc(OC)cc(OC)c3)c2)c1C", "activity change, negative = cytotoxicity": "17.9% (inactive)"}, {"smiles": "CCCCc1nc2ccccc2c(NC(=O)CN2CCN(C)CC2)c1CCC", "Potency": "8.2 µM (active)"}, {"smiles": "Cc1ccc(NC(=O)CSc2cccc3cccnc23)c(C)c1", "activity change, negative = cytotoxicity": "-30.1% (inactive)"}, {"smiles": "CN(C1CCS(=O)(=O)C1)S(=O)(=O)c1ccc2ccccc2c1", "note": "(stereo not given)", "activity change, negative = cytotoxicity": "-7.48% (inactive)"}, {"smiles": "Cc1ccc(C(=O)c2c(NC(=O)c3ccccc3)sc(C)c2C)cc1", "Potency": "9.2 µM (active)"}, {"smiles": "NS(=O)(=O)c1ccc(NC(=O)C(=O)Nc2ccc3nc4n(c(=O)c3c2)CCCCC4)cc1", "activity change, negative = cytotoxicity": "17.5% (inactive)"}, {"smiles": "CC(C)NC(=O)C1(C)CCCCN1Cc1cccc(C(F)(F)F)c1", "note": "(stereo not given)", "activity change, negative = cytotoxicity": "-13.8% (inactive)"}, {"smiles": "COc1ccc(-c2noc(CSc3nnc(-c4ccccc4)n3-c3ccc(F)cc3)n2)c(OC)c1", "activity change, negative = cytotoxicity": "-23.8% (inactive)"}, {"smiles": "COc1ccc2[nH]c(=O)c(CN(Cc3nnnn3CCc3ccccc3)CC3CCCO3)cc2c1", "note": "(stereo not given)", "activity change, negative = cytotoxicity": "-18.1% (inactive)"}, {"smiles": "O=C(c1cccs1)C1C(c2ccc(Br)cc2)NC(=S)NC1(O)C(F)(F)F", "note": "(stereo not given)", "Potency": "20.6 µM (active)"}]}]}
